Screening data deposited in PubChem BioAssay by National Center for Advancing Translational Sciences (NCATS).
BRCT PPI red – BRCT-phosphoprotein interaction inhibition (red fluorophore); P38398; BRCT-phosphopeptide binding, red fluorescence polarization; Potency, µM (doses to about 76.9 µM), for the others: top-dose activity change, negative = inhibition, actives largely listed as inhibitors; 0.03% of 75,000 active; further: on the % scale 0 is the no-effect control and ±100 the full control effect
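Fluorescence polarization: 100 nM His-tagged BRCA1 BRCT with 100 nM TAMRA-labelled phospho-BACH1 decapeptide, phosphate buffer pH 7.3 with 150 mM NaCl, DTT, 0.01% Tween 20; 12 min RT. Binding inhibition seen as FP decrease.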
Hsp90 Hop PPI – changes Hsp90-Hop TPR2A binding signal, up or down; AlphaScreen TPR2A-His6 binding biotin-Hsp90 C-terminal peptide; Potency, µM (highest dose often 57 µM), inactives show at the top dose activity change, negative = inhibition; 0.44% of 71,000 active; AID 595; active means well fitted curve in either direction with a large enough effect; inconclusive means small, poorly fitted or top-dose-only effect, or another doubt; further: potency means the concentration at half of the fitted maximal effect; on the % scale 0 is the no-effect control and ±100 the full control effect
BRCT PPI green – blocks human BRCA1 BRCT binding to phosphopeptide, green readout; P38398; BRCA1 BRCT-phosphopeptide binding, green fluorescence polarization; Potency, µM (top dose mostly 76.9 µM), inactives show at the top dose activity change, negative = inhibition, most hits filed as inhibitors; 0.05% of 75,000 active; AID 875;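 further: potency means the concentration at half of the fitted maximal effect; plate controls were peptide without protein for full effect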
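Fluorescence polarization: His-tagged BRCT (~35 kDa BRCA1 C-terminus, 250 nM) bound to 100 nM fluorescein-labeled phosphorylated 10-aa BACH1 peptide, pH 7.3 phosphate buffer with DTT and Tween 20. Compounds incubated 12 min at room temperature; inhibition read as lowered polarization.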
YjeE inh – inhibitors of E. coli YjeE (TsaE) | P0AF67 | purified YjeE enzyme, qHTS inhibition assay | Potency, µM | 0.05% of 71,000 active | AID 605
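Purified YjeE (10 uM) with BODIPY Texas Red-labeled ADP probe (2 uM); compounds pin-transferred, 15 min at room temperature. Binding inhibition read as decreased fluorescence polarization; ADP titration as control.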
Tau filament bind – binds recombinant human tau filaments; P10636; recombinant tau filaments, thioflavin S fluorescence, 15 h; filaments grown with octadecylsulfate alongside compound; Potency, µM (series often up to 57.1 µM), without a hit: at the top dose activity change, negative = inhibition; 2% of 71,000 active; AID 596;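 further: potency means the concentration at half of the fitted maximal effect; on the % scale 0 is the no-effect control and ±100 the full control effect; actives lower thioflavin S fluorescence by blocking filaments or displacing dye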
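His-tagged recombinant human tau (exons 2, 3, 10; 1 uM final) fibrillized with 30 uM sodium octadecylsulfate, 15 h at 37 C, in pH 7.4 HEPES buffer with 10 uM thioflavine S and 5 mM DTT. Reduced ThS fluorescence (450/510 nm) marks activity.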
Pol III holo inh – DNA polymerase III holoenzyme inhibition | reconstituted DNA polymerase III holoenzyme replication, biochemical | Potency, µM (series often up to 57.1 µM), for inactives: top-dose activity change, negative = inhibition | 0.25% of 71,000 active; further: potency means the concentration at half of the fitted maximal effect; on the % scale 0 is the no-effect control and ±100 the full control effect
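Reconstituted *E. coli* holoenzyme (0.35 nM Pol III, 1 nM beta, 154 nM SSB, 2 nM primase) was preincubated with compound for 15 min at RT. Synthesis on 1.4 nM ssM13Gori ran 35 min, then was stopped with PicoGreen/EDTA and read as dsDNA fluorescence.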
Numbers without * were called inactive; i = inactive; ? = inconclusive; . = no result given; ! = a repeat was not active; [ ] = remark or other dose. Hits are enriched below; roughly 2.3% of the tested compounds scored in any of these assays. Unless noted, the call rests on the fitted dose curve; in most records, active means well fitted curve in the direction sought with a large enough effect; inconclusive means small, poorly fitted or top-dose-only effect, or another doubt; inactive means no such curve, though single readings can be large; an effect the other way counts as inactive or inconclusive.

SMILES | BRCT PPI red | Hsp90 Hop PPI | BRCT PPI green | YjeE inh | Tau filament bind | Pol III holo inh
CCOCCOC(=O)C1=C(C)Nc2ccc(C)cc2S1 | -4% | -23% | 3% | i | 13µM* | 0%
CCN(CC)CCN1C(=O)c2oc3ccccc3c(=O)c2C1c1cccc(Br)c1 (stereo not drawn) | -1% | -7% | -2% | i | 25µM* | -3%
CN1CCN(c2ncc3nc(-c4cccs4)c(=O)n(C[C@H]4CCCO4)c3n2)CC1 | 0% | -6% | -14% | i | i | -4%
Cc1c(N)c(=O)n(-c2ccccc2)n1C | -2% | -3%[26 µM] | -1%[3.08 µM] | i | 5%[25.6 µM] | 6%[25.6 µM]
CC(C)(Oc1ccc(-c2ccco2)cc1)C(=O)O | 0% | -1% | -2% | i | 8% | -3%
Cc1ccc(-c2nnc3sc(-c4ccncc4)nn23)cc1 | -2% | -10% | -2% | i | 25µM* | -5%
O=C(Cn1cnnn1)OCC(=O)c1ccc(Cl)s1 | -2% | -10% | 3% | i | 10µM* | 2%
COCCn1c(C)nc2oc3ccc(Br)cc3c(=O)c2c1=O | -2% | -6% | 2% | i | 16µM* | -9%
N#Cc1sc2nc3c(c(-c4ccco4)c2c1N)CCCC3 | 6% | -3% | 35% | i | 3.2µM* | -16%
Cc1ccc2cc3c(N)c(C(=O)N4CCOCC4)sc3nc2c1 | -1% | -2% | 0% | i | -18% | -11%
COc1ccc(C(=O)CSc2nn3c(=O)c(C(C)(C)C)nnc3s2)cc1 | 0% | ? | 2% | i | 2% | -15%
COc1ccc(C(=O)COC(=O)CN2CC(=O)Oc3ccccc32)cc1Br | -3% | 6.3µM* | 4% | i | -26% | -6%
CC(=O)c1ccc2c(c1)N(CCCN1CCC(CCO)CC1)c1ccccc1S2 | -3%[34.4 µM] | -10%[26 µM] | -2%[34.4 µM] | i | 4µM* | -3%[25.6 µM]
C=CCn1cnc2c(c1=O)c1nc3ccccc3nc1n2/N=C/c1cccc(OC)c1 | -2% | -3% | -2% | i | 3.2µM* | -7%
COc1ccc(C(=O)N2CCC3(CC2)CN(C(=O)Nc2cccc(C#N)c2)C3)cc1 | -2% | -8% | -1% | i | -4% | -6%
Cn1c(=O)oc2cc(S(=O)(=O)Nc3ccc4c(c3)OCO4)ccc21 | -1% | -26% | -1% | i | 20µM* | -4%
CC(=O)O[C@H]1C2=C(C(=O)[C@H]3O[C@@H]31)[C@@H]1[C@@H]3[C@@H](C)OC=C4[C@H](O)[C@H]5O[C@@H]5C(=O)[C@]43C2O[C@H]1C | 1%[15.4 µM] | . | -1%[15.4 µM] | . | . | .
COc1cccc(Nc2ncc3nc(-c4cccs4)c(=O)n(C[C@H]4CCCO4)c3n2)c1 | 0% | 23% | ? | i | 439% | -7%
Nc1nc(-c2c[nH]c3ccccc23)cs1 | 4% | -15% | 0% | i | 25µM* | -13%
COCCn1cnc2c(c1=O)c1nc3ccccc3nc1n2/N=C/c1cccc(OC)c1OC | 0% | 0% | -2% | i | -4% | 6%
COc1ccc(OC)c(Nc2cc(-c3ccccc3)nc(N)n2)c1 | 1% | -14% | -2% | i | 16µM* | -1%
NC1=NC(S)C2N=CN=C2N1 (stereo not drawn) | 1% | -3% | 1% | i | -11% | 3%
FC(F)(F)c1cnc(Nc2ccc(N3CCOCC3)cc2)c(Cl)c1 | 0% | -24% | -2% | i | 32µM* | -13%
Cc1ccc(Cl)cc1N1CCN(C(=O)CCS(=O)(=O)c2cccc3nonc23)CC1 | -2% | -3% | -3% | i | 13µM* | -1%
O=C(O)c1ccc(Cl)c2c1C1C=CCC1C(c1ccccn1)N2 (stereo not drawn) | 32µM* | ? | 32µM* | 40µM* | i | ?
SMILES | BRCT PPI red | Hsp90 Hop PPI | BRCT PPI green | YjeE inh | Tau filament bind | Pol III holo inh
CCCCCCNC(=O)Nc1ccc(S(=O)(=O)Nc2ccc(CCNC[C@H](O)COc3ccc(O)cc3)cc2)cc1 | 0% | . | -4% | . | . | .
Cc1ccc2c(c1)c1c3n2CCN[C@H]3CCC1 | -2% | -8% | -3% | i | ? | -3%
Cn1cc(-c2nc3cnc(N4CCNCC4)nc3n(Cc3ccc(F)cc3)c2=O)c2ccccc21 | -2% | ? | -3% | i | i | -1%
COCCCn1c(=N)c(C(=O)NCC2CCCO2)cc2c(=O)n3ccccc3nc21 (stereo not drawn) | 0% | -10% | -2% | i | 44% | -10%
CC(=O)c1cccc(NC(=O)Cc2cccs2)c1 | -3% | -6%[11 µM] | 2% | i | 4µM* | 10%[11.4 µM]
Cc1ccccc1-c1cc(N(C)Cc2ccco2)ncn1 | -6% | -1% | -1% | i | 3% | 0%
Oc1ccccc1C(=S)N1CCCCCC1 | -1% | -9% | 1% | i | 25µM* | -5%
O=C(CSc1nnc(-c2ccccc2)o1)N1CCN(c2ccccc2)CC1 | 0% | 1% | 3% | i | 10µM* | -6%
Cc1c[nH]c(=O)n(CCCN2CCN(c3ccccc3OCC(F)(F)F)CC2)c1=O | 1% | -1% | 1% | i | ? | -6%
O=c1c(-c2cccc(F)c2)nc2cncnc2n1Cc1ccccc1Cl | -3% | -8% | 1% | i | ? | 0%
C=CCc1cccc(CNc2nc3ccccc3n2CCN2CCOCC2)c1O | 0% | -16% | -3% | i | 25µM* | -3%
CN(C)c1ncc2ncc(=O)n(Cc3cccs3)c2n1 | 0% | 2% | 4% | i | -6% | -4%
Cc1nc2cnc(N3CCN(C)CC3)nc2n(C2CC2)c1=O | 0% | ? | -1% | i | ? | -3%
N/N=C1/c2ccccc2N[C@H]1OC(=O)Nc1cccc(Cl)c1 | -2%[15.4 µM] | -7%[11 µM] | 0%[15.4 µM] | i | ? | -14%[11.4 µM]
COc1ccc(-n2c(C)cc(C(=O)CSc3nn4c(=O)c(C(C)(C)C)nnc4s3)c2C)cc1 | 1% | -5% | 1% | i | 20µM* | -8%
COCCOC(=O)C1=C(C)NC(C)=C(C(=O)OC(C)C)[C@@H]1c1cccc([N+](=O)[O-])c1 | -4% | -13% | -2%[3.08 µM] | i | 32µM*! | -2%
